# From paper PMC7862700, “An all-to-all approach to the identification of sequence-specific readers for epigenetic DNA modifications on cytosine”
# Tests used:
# Experiment in all cases: DAPPL (digital affinity profiling via proximity ligation, sequencing); 10 mM Tris-HCl pH 7.5, 50 mM NaCl, 1 mM DTT, 4% glycerol, room temperature, 30 min; GST-TFs on glutathione beads, 16-mer random dsDNA library, 0.1% formaldehyde crosslink after washing; high values mean tight binding
# FEV = biological target: T1, FEV (Homo sapiens, UniProt Q99581 1-238); conditions: protein: recombinant; tags: N-terminal GST; dsDNA, one strand shown
# T1 sequence: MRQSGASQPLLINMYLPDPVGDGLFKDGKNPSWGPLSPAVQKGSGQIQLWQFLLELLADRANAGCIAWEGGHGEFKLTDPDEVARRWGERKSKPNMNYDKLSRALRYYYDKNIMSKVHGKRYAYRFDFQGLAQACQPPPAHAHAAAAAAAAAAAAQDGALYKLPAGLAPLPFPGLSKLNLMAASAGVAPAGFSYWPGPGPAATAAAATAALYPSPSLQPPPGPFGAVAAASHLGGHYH
# Procedure, shortened: (§1)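 After expression in yeast as GST fusions, human transcription factors were bound to glutathione beads, DNA-barcoded and mixed with a tag-only sample. The pools were incubated with 200 nmole of a 16-mer random double-stranded DNA library in Tris/NaCl/DTT/glycerol buffer (30 min, room temperature), washed and crosslinked with 0.1% formaldehyde. Proximity ligation with BsaI/T4 ligase ran for 1 h at 37 °C, before PCR amplification and sequencing on an Illumina NextSeq500. Binding signal is a hexamer's read frequency for a factor divided by its frequency for the tag-only sample.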
# ETV5 = ETV5 (Homo sapiens, UniProt P41161 1-510); conditions: protein: recombinant; tags: N-terminal GST; dsDNA, one strand shown
# Procedure, shortened: as §1
# HSF1 = HSF1 (Homo sapiens, UniProt Q00613 1-529); conditions: protein: recombinant; tags: N-terminal GST; chain copies: 3; dsDNA, one strand shown
# Procedure, shortened: as §1
# SPIC = biological target: T2, SPIC (Homo sapiens, UniProt Q8N5J4 1-248); conditions: protein: recombinant; tags: N-terminal GST; dsDNA, one strand shown
# T2 sequence: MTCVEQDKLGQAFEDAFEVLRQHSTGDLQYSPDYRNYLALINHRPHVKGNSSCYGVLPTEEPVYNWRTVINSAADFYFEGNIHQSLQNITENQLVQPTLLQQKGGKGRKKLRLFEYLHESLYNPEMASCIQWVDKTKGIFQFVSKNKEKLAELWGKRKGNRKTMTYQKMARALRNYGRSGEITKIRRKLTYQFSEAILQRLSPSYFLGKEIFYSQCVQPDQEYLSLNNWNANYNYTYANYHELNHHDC
# Procedure, shortened: as §1
# ELF4 = ELF4 (Homo sapiens, UniProt Q99607 1-663); conditions: protein: recombinant; tags: N-terminal GST; dsDNA, one strand shown
# Procedure, shortened: as §1
# ELK4 = biological target: T3, ELK4 (Homo sapiens, UniProt P28324-2 1-405); conditions: protein: recombinant; tags: N-terminal GST; dsDNA, one strand shown
# T3 sequence: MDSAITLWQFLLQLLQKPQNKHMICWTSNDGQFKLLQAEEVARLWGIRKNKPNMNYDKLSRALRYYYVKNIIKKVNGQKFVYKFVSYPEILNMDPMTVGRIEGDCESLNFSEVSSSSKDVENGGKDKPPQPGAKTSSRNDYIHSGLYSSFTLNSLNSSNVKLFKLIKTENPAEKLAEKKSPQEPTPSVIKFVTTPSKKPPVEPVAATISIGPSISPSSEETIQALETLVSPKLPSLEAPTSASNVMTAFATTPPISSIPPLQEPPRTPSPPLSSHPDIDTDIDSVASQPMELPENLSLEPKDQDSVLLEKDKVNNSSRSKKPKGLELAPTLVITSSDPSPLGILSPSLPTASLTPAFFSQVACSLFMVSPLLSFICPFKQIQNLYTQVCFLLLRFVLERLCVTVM
# Procedure, shortened: as §1
# ETV2 = biological target: T4, ETV2 (Homo sapiens, UniProt O00321 1-342); conditions: protein: recombinant; tags: N-terminal GST; dsDNA, one strand shown
# T4 sequence: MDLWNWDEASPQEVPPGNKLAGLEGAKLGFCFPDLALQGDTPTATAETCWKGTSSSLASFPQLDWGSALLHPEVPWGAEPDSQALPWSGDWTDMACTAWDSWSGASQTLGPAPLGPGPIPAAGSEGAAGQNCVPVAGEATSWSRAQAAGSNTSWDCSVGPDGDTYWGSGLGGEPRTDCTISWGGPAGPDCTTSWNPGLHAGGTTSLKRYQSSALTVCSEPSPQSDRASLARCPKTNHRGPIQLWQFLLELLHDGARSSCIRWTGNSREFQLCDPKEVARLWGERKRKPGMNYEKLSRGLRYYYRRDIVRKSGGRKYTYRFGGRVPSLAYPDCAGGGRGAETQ
# Procedure, shortened: as §1
# ELF3 = biological target: T5, ELF3 (Homo sapiens, UniProt P78545 1-371); conditions: protein: recombinant; tags: N-terminal GST; dsDNA, one strand shown
# T5 sequence: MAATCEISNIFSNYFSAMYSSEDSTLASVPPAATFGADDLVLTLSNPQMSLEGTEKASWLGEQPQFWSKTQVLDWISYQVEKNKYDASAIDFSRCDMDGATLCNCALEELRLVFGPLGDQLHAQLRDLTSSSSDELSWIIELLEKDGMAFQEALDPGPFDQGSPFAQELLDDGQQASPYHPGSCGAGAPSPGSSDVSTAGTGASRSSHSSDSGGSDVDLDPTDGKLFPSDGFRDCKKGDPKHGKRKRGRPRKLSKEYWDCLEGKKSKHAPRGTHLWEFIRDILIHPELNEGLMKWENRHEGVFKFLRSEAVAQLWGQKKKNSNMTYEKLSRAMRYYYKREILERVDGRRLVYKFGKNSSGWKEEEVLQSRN
# Procedure, shortened: as §1
# ETV1 = ETV1 (Homo sapiens, UniProt P50549 1-477); conditions: protein: recombinant; tags: N-terminal GST; dsDNA, one strand shown
# Procedure, shortened: as §1
# ELF4, sequence (Q99607 whole entry): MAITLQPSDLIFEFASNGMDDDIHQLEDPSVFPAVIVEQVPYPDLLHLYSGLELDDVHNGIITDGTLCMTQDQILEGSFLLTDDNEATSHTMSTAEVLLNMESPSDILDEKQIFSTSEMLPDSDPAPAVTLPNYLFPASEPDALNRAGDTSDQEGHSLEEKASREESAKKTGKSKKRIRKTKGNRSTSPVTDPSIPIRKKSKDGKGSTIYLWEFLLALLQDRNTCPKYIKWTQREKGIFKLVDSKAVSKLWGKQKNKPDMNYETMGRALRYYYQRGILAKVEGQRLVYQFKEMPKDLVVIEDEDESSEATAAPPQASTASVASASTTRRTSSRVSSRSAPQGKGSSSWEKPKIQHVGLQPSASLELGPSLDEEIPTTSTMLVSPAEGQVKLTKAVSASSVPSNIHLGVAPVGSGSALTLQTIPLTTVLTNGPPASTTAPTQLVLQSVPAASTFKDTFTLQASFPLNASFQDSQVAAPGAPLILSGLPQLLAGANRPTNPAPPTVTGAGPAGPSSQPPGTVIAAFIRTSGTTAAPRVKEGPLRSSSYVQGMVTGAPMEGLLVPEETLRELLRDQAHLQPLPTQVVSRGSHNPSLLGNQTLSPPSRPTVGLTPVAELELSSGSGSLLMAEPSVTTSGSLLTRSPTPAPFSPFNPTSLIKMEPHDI
# ETV1, sequence (P50549 whole entry): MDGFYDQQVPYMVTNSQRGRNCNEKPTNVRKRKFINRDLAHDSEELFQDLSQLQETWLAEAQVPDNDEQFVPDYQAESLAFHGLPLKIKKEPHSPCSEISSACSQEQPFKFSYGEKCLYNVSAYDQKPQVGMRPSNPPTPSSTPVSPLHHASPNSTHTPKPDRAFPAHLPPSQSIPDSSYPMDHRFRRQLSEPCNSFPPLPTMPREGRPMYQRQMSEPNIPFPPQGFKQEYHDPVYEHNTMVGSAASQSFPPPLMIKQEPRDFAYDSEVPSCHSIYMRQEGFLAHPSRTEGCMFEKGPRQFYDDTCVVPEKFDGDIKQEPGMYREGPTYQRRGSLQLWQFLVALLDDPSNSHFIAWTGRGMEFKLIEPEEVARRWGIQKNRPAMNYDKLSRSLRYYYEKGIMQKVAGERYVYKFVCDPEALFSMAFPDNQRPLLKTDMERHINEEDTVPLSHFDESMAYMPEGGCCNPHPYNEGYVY
# ETV5, sequence (P41161 whole entry): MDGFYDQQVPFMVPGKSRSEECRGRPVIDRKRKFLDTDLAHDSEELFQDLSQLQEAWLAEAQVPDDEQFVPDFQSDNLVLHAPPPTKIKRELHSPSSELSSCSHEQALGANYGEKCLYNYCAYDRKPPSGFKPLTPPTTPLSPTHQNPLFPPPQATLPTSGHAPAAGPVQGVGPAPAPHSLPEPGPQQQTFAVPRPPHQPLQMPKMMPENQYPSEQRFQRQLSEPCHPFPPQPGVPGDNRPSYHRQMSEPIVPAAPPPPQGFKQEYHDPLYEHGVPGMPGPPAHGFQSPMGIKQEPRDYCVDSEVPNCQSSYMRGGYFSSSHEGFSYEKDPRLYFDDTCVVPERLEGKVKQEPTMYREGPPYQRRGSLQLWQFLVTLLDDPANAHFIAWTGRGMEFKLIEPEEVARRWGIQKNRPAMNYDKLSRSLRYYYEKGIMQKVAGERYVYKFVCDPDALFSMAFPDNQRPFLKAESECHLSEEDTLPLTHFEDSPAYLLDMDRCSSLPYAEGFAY
# HSF1, sequence (Q00613 whole entry): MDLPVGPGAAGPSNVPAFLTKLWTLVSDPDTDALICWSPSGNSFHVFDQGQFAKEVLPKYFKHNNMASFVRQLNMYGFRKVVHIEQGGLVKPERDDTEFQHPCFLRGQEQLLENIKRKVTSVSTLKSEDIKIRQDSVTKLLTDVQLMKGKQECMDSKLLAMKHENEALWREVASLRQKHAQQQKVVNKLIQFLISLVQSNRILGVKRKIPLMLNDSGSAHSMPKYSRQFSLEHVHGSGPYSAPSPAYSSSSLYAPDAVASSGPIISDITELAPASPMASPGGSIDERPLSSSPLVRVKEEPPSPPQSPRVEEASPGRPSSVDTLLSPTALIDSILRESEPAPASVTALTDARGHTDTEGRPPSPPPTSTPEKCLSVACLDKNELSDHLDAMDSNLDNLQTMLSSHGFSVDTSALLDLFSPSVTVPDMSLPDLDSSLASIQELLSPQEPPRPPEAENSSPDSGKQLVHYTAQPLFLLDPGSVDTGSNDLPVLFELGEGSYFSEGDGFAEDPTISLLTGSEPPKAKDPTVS
Sequence,binding signal (FEV),binding signal (ETV5),binding signal (HSF1),binding signal (SPIC),binding signal (ELF4),binding signal (ELK4),binding signal (ETV2),binding signal (ELF3),binding signal (ETV1)
CCGGAA,"8.09 fold enrichment (6-mer frequency, TF over GST control)","6.13 fold enrichment (6-mer frequency, TF over GST control)","1.68 fold enrichment (6-mer frequency, TF over GST control)","4.87 fold enrichment (6-mer frequency, TF over GST control)","4.92 fold enrichment (6-mer frequency, TF over GST control)","3.97 fold enrichment (6-mer frequency, TF over GST control)","5.1 fold enrichment (6-mer frequency, TF over GST control)","5.42 fold enrichment (6-mer frequency, TF over GST control)","6.04 fold enrichment (6-mer frequency, TF over GST control)"
CGTCCC,"1.34 fold enrichment (6-mer frequency, TF over GST control)","1.3 fold enrichment (6-mer frequency, TF over GST control)","1.08 fold enrichment (6-mer frequency, TF over GST control)","1.38 fold enrichment (6-mer frequency, TF over GST control)","1.27 fold enrichment (6-mer frequency, TF over GST control)","1.39 fold enrichment (6-mer frequency, TF over GST control)","1.12 fold enrichment (6-mer frequency, TF over GST control)","1.45 fold enrichment (6-mer frequency, TF over GST control)","1.34 fold enrichment (6-mer frequency, TF over GST control)"
GTAACT,"1.18 fold enrichment (6-mer frequency, TF over GST control)","1.21 fold enrichment (6-mer frequency, TF over GST control)","1.02 fold enrichment (6-mer frequency, TF over GST control)","1.37 fold enrichment (6-mer frequency, TF over GST control)","1.27 fold enrichment (6-mer frequency, TF over GST control)","1.26 fold enrichment (6-mer frequency, TF over GST control)","1.2 fold enrichment (6-mer frequency, TF over GST control)","1.16 fold enrichment (6-mer frequency, TF over GST control)","1.16 fold enrichment (6-mer frequency, TF over GST control)"
TCGTAC,"1.13 fold enrichment (6-mer frequency, TF over GST control)","1.13 fold enrichment (6-mer frequency, TF over GST control)","1.06 fold enrichment (6-mer frequency, TF over GST control)","1.09 fold enrichment (6-mer frequency, TF over GST control)","1.14 fold enrichment (6-mer frequency, TF over GST control)","1.03 fold enrichment (6-mer frequency, TF over GST control)","1.22 fold enrichment (6-mer frequency, TF over GST control)","1.22 fold enrichment (6-mer frequency, TF over GST control)","1.18 fold enrichment (6-mer frequency, TF over GST control)"
GGCACT,"1.46 fold enrichment (6-mer frequency, TF over GST control)","1.32 fold enrichment (6-mer frequency, TF over GST control)","1.03 fold enrichment (6-mer frequency, TF over GST control)","1.24 fold enrichment (6-mer frequency, TF over GST control)","1.26 fold enrichment (6-mer frequency, TF over GST control)","1.28 fold enrichment (6-mer frequency, TF over GST control)","1.19 fold enrichment (6-mer frequency, TF over GST control)","1.29 fold enrichment (6-mer frequency, TF over GST control)","1.38 fold enrichment (6-mer frequency, TF over GST control)"
GTTCCA,"1.01 fold enrichment (6-mer frequency, TF over GST control)","1.05 fold enrichment (6-mer frequency, TF over GST control)","1.79 fold enrichment (6-mer frequency, TF over GST control)","1.21 fold enrichment (6-mer frequency, TF over GST control)","1.13 fold enrichment (6-mer frequency, TF over GST control)","1.14 fold enrichment (6-mer frequency, TF over GST control)","1.06 fold enrichment (6-mer frequency, TF over GST control)","1.12 fold enrichment (6-mer frequency, TF over GST control)","1.06 fold enrichment (6-mer frequency, TF over GST control)"
TGCCGA,"1.11 fold enrichment (6-mer frequency, TF over GST control)","1.19 fold enrichment (6-mer frequency, TF over GST control)","1.07 fold enrichment (6-mer frequency, TF over GST control)","1.37 fold enrichment (6-mer frequency, TF over GST control)","1.19 fold enrichment (6-mer frequency, TF over GST control)","1.14 fold enrichment (6-mer frequency, TF over GST control)","1.08 fold enrichment (6-mer frequency, TF over GST control)","1.16 fold enrichment (6-mer frequency, TF over GST control)","1.14 fold enrichment (6-mer frequency, TF over GST control)"
GAAACT,"1.29 fold enrichment (6-mer frequency, TF over GST control)","1.28 fold enrichment (6-mer frequency, TF over GST control)","1.32 fold enrichment (6-mer frequency, TF over GST control)","1.25 fold enrichment (6-mer frequency, TF over GST control)","1.24 fold enrichment (6-mer frequency, TF over GST control)","1.14 fold enrichment (6-mer frequency, TF over GST control)","1.12 fold enrichment (6-mer frequency, TF over GST control)","1.19 fold enrichment (6-mer frequency, TF over GST control)","1.27 fold enrichment (6-mer frequency, TF over GST control)"
